The text below walks through data of PubChem BioAssay (NCI).

A short description of experiment [1]: NCI Yeast Anticancer Drug Screen. Data for the rad50 strain (AID 155).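 Further: 0% = growth of vehicle-only cultures of the same strain.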 The conditions noted are these: S. cerevisiae rad50 strain growth inhibition, active compounds read high. Summed up: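 Relative growth inhibition (compound vs vehicle) was measured in yeast with a defined repair-gene alteration.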
A short description of experiment [2]: NCI Yeast Anticancer Drug Screen. Data for the mec2-1 strain (AID 157). To be noted: S. cerevisiae mec2-1 strain, active compounds read high. The gist of the method: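 Compounds were applied to mec2-1 yeast cells. Their growth was then compared with that of vehicle-treated cultures to give growth inhibition.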
A short description of experiment [3]: NCI Yeast Anticancer Drug Screen. Data for the sgs1 mgt1 strain (AID 161).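 Further: 0% = growth of cultures given vehicle only.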 To be noted: S. cerevisiae sgs1 mgt1 strain, active compounds read high. Summed up:
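This yeast growth screen uses a strain with defined DNA-repair lesions; compound-treated growth is compared with vehicle-treated growth.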

Experiment [4] in a line: NCI Yeast Anticancer Drug Screen. Data for the cln2 rad14 strain (AID 165).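 Further: 0% = growth equal to vehicle treated cultures.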 To be noted: S. cerevisiae cln2 rad14 strain, active compounds read high. Summed up: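 Strain: cln2 rad14 yeast, altered in cell cycle control and DNA damage repair. Read-out: growth inhibition vs vehicle.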
Experiment [5] in a line: NCI Yeast Anticancer Drug Screen. Data for the bub3 strain (AID 167). The conditions noted are these: S. cerevisiae bub3 mutant strain, active compounds read high. The gist of the method: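 Screening used yeast with an engineered genetic alteration affecting cell cycle control. Compound-exposed cultures were compared with vehicle cultures, and reduced growth was taken as inhibition.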

The nature of experiment [6]: NCI Yeast Anticancer Drug Screen. Data for the mlh1 rad18 strain (AID 175). The conditions noted are these: S. cerevisiae mlh1 rad18 strain growth inhibition, active compounds read high. The gist of the method:
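A repair-deficient yeast strain is exposed to test compound, and growth is scored relative to vehicle-treated controls.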

[7] abbreviates: at 5.0 µM (retest, dose inferred, filed as 0.5).
Setting [8] is: at 50.0 µM (retest, dose inferred, filed as 5.0).

About 79,000 compounds went through this panel and 15% of them were active in at least one assay; those are over-represented in the sample as a whole. Values without a mark were called inactive. The source made the active and inactive calls. No stated cut-off is given here; in the data, active means growth inhibition above about 70%; inactive means the rest.

For the compound `CC[N-]c1nncs1.CC[N-]c1nncs1.CC[N-]c1nncs1.CC[N-]c1nncs1.[Cl][Rh][Cl]`, the growth inhibition was -8% in experiment [1] (setting [7]); 95% (active) in experiment [1] (setting [8]); 97.7% (active) in experiment [1] (at 50.0 µM); 43% in experiment [2] (setting [7]); 74% (active) in experiment [2] (setting [8]); 97.8% (active) in experiment [2] (at 50.0 µM). In addition, the growth inhibition was 11% in experiment [3] (setting [7]); 93% (active) in experiment [3] (setting [8]); 98.5% (active) in experiment [3] (at 50.0 µM); 0% in experiment [4] (setting [7]); 77% (active) in experiment [4] (setting [8]); 91% (active) in experiment [4] (at 50.0 µM). Moreover, the growth inhibition is -4% in experiment [5] (setting [7]); 77% (active) in experiment [5] (setting [8]); 95.6% (active) in experiment [5] (at 50.0 µM); 15% in experiment [6] (setting [7]); 95% (active) in experiment [6] (setting [8]); 97.6% (active) in experiment [6] (at 50.0 µM).
For `Brc1ccc(N=Nc2ccc(-c3ccc[cH-]3)cc2)cc1.[Fe+2].c1cc[cH-]c1`, the growth inhibition in experiment [1] (setting [7]) was 3%; in experiment [1] (setting [8]), -3%; in experiment [1] (at 50.0 µM), 16.1%; in experiment [2] (setting [7]) it was 4%; in experiment [2] (setting [8]), 1%; in experiment [2] (at 50.0 µM), 6.65%. Further, the growth inhibition in experiment [3] (setting [7]) is 7%; in experiment [3] (setting [8]) it was -14%; in experiment [3] (at 50.0 µM), 6.3%; in experiment [4] (setting [7]), 8%; in experiment [4] (setting [8]) it was 11%; in experiment [4] (at 50.0 µM), 5.75%. The growth inhibition in experiment [5] (setting [7]) was 6%; in experiment [5] (setting [8]), 9%; in experiment [5] (at 50.0 µM) it was 45.4%; in experiment [6] (setting [7]), -2%; in experiment [6] (setting [8]), 1%; in experiment [6] (at 50.0 µM), 14.7%.
For the compound `Oc1ccc(CNC2CCCCC2)cc1`, the growth inhibition in experiment [1] (setting [7]) is -4%; in experiment [1] (setting [8]) it was 4%; in experiment [1] (at 50.0 µM) it was 70.8% (active); in experiment [2] (setting [7]) it was -13%; in experiment [2] (setting [8]), -20%; in experiment [2] (at 50.0 µM), 31.2%. Further, the growth inhibition in experiment [3] (setting [7]) was -5%; in experiment [3] (setting [8]), 10%; in experiment [3] (at 50.0 µM) it was 79.8% (active); in experiment [4] (setting [7]), -2%; in experiment [4] (setting [8]), -11%; in experiment [4] (at 50.0 µM), 50.5%. Further, the growth inhibition in experiment [5] (setting [7]) is -14%; in experiment [5] (setting [8]) it was -20%; in experiment [5] (at 50.0 µM), 37.4%; in experiment [6] (setting [7]), 1%; in experiment [6] (setting [8]) it was -25%; in experiment [6] (at 50.0 µM), 46.9%.
On to `C(#Cc1ccccc1)Sc1ccccc1`, for which the growth inhibition in experiment [1] (setting [7]) is 6%; in experiment [1] (setting [8]), 4%; in experiment [1] (at 50.0 µM) it was 12.9%; in experiment [2] (setting [7]), -9%; in experiment [2] (setting [8]) it was 14%; in experiment [2] (at 50.0 µM), 31.1%. Also, the growth inhibition was 1% in experiment [3] (setting [7]); 18% in experiment [3] (setting [8]); 65.7% in experiment [3] (at 50.0 µM); 6% in experiment [4] (setting [7]); 6% in experiment [4] (setting [8]); 23.1% in experiment [4] (at 50.0 µM). The growth inhibition in experiment [5] (setting [7]) was 29%; in experiment [5] (setting [8]), 9%; in experiment [5] (at 50.0 µM), -30.8%; in experiment [6] (setting [7]) it was 4%; in experiment [6] (setting [8]), 11%; in experiment [6] (at 50.0 µM), 56.4%.
With `O=c1[nH]cc(F)c(=O)n1C1CCCCO1` (stereo not given), the growth inhibition is 30% in experiment [1] (setting [7]); 41% in experiment [1] (setting [8]); 46% in experiment [1] (at 50.0 µM); 16% in experiment [2] (setting [7]); 34% in experiment [2] (setting [8]); 49.5% in experiment [2] (at 50.0 µM). Further, the growth inhibition was 46% in experiment [3] (setting [7]); 72% (active) in experiment [3] (setting [8]); 71% (active) in experiment [3] (at 50.0 µM); 46% in experiment [4] (setting [7]); 49% in experiment [4] (setting [8]); 12.2% in experiment [4] (at 50.0 µM). Moreover, the growth inhibition in experiment [5] (setting [7]) was 42%; in experiment [5] (setting [8]) it was 59%; in experiment [5] (at 50.0 µM) it was 34.5%; in experiment [6] (setting [7]), 23%; in experiment [6] (setting [8]), 35%; in experiment [6] (at 50.0 µM), 6.85%.
Take `CC(OC(=O)Nc1cccc(Cl)c1)c1ccccc1` (stereo not given): the growth inhibition in experiment [1] (setting [7]) was 18%; in experiment [1] (setting [8]) it was 99% (active); in experiment [1] (at 50.0 µM), 99.2% (active); in experiment [2] (setting [7]), 8%; in experiment [2] (setting [8]) it was 99% (active); in experiment [2] (at 50.0 µM), 99.5% (active). For the same compound, the growth inhibition was 12% in experiment [3] (setting [7]); 99% (active) in experiment [3] (setting [8]); 99.5% (active) in experiment [3] (at 50.0 µM); 7% in experiment [4] (setting [7]); 99% (active) in experiment [4] (setting [8]); 99% (active) in experiment [4] (at 50.0 µM). The growth inhibition in experiment [5] (setting [7]) was 11%; in experiment [5] (setting [8]) it was 99% (active); in experiment [5] (at 50.0 µM), 99.7% (active); in experiment [6] (setting [7]), 11%; in experiment [6] (setting [8]), 99% (active); in experiment [6] (at 50.0 µM), 99.2% (active).
Take `COc1ccc(C(CC(=O)c2ccc(C)cc2)Sc2ccccc2N)cc1` (stereo not given): the growth inhibition was 46% in experiment [1] (setting [7]); 51% in experiment [1] (setting [8]); -9.65% in experiment [1] (at 50.0 µM); 52% in experiment [2] (setting [7]); 52% in experiment [2] (setting [8]); 4.5% in experiment [2] (at 50.0 µM). For the same compound, the growth inhibition is -16% in experiment [3] (setting [7]); 26% in experiment [3] (setting [8]); 26.5% in experiment [3] (at 50.0 µM); 44% in experiment [4] (setting [7]); 40% in experiment [4] (setting [8]); -15.2% in experiment [4] (at 50.0 µM). In addition, the growth inhibition in experiment [5] (setting [7]) is 36%; in experiment [5] (setting [8]), 17%; in experiment [5] (at 50.0 µM) it was 27.5%; in experiment [6] (setting [7]) it was 35%; in experiment [6] (setting [8]), 50%; in experiment [6] (at 50.0 µM) it was 8.35%.
For the compound `O=C(c1ccc(F)cc1)c1ccc(Cl)cc1Cl`, the growth inhibition in experiment [1] (setting [7]) was 96% (active); in experiment [1] (setting [8]) it was 98% (active); in experiment [1] (at 50.0 µM), 97% (active); in experiment [2] (setting [7]), 100% (active); in experiment [2] (setting [8]), 99% (active); in experiment [2] (at 50.0 µM) it was 98.7% (active). The growth inhibition was 100% (active) in experiment [3] (setting [7]); 99% (active) in experiment [3] (setting [8]); 93.5% (active) in experiment [3] (at 50.0 µM); 99% (active) in experiment [4] (setting [7]); 100% (active) in experiment [4] (setting [8]); 98.2% (active) in experiment [4] (at 50.0 µM). In addition, the growth inhibition in experiment [5] (setting [7]) was 99% (active); in experiment [5] (setting [8]) it was 100% (active); in experiment [5] (at 50.0 µM) it was 98.9% (active); in experiment [6] (setting [7]), 99% (active); in experiment [6] (setting [8]), 99% (active); in experiment [6] (at 50.0 µM) it was 99.2% (active).
For `Oc1ccc(N=Nc2cc(Cl)ccc2Cl)cc1`, the growth inhibition in experiment [1] (setting [7]) is 92% (active); in experiment [1] (setting [8]) it was 95% (active); in experiment [1] (at 50.0 µM), 98.5% (active); in experiment [2] (setting [7]), 94% (active); in experiment [2] (setting [8]), 96% (active); in experiment [2] (at 50.0 µM), 98.2% (active). For the same compound, the growth inhibition in experiment [3] (setting [7]) is 95% (active); in experiment [3] (setting [8]) it was 95% (active); in experiment [3] (at 50.0 µM), 98.5% (active); in experiment [4] (setting [7]), 94% (active); in experiment [4] (setting [8]), 94% (active); in experiment [4] (at 50.0 µM) it was 82.5% (active). The growth inhibition was 93% (active) in experiment [5] (setting [7]); 95% (active) in experiment [5] (setting [8]); 98% (active) in experiment [5] (at 50.0 µM); 94% (active) in experiment [6] (setting [7]); 96% (active) in experiment [6] (setting [8]); 97.7% (active) in experiment [6] (at 50.0 µM).
Turning to `O=C(c1cccs1)N(C(=S)N1CCN(c2ccccn2)CC1)c1ccccc1`, the growth inhibition in experiment [1] (setting [7]) is 10%; in experiment [1] (setting [8]) it was 16%; in experiment [1] (at 50.0 µM) it was 15.4%; in experiment [2] (setting [7]), -8%; in experiment [2] (setting [8]) it was 8%; in experiment [2] (at 50.0 µM), 7.85%. Also, the growth inhibition in experiment [3] (setting [7]) is 3%; in experiment [3] (setting [8]), 1%; in experiment [3] (at 50.0 µM), 36.6%; in experiment [4] (setting [7]), 6%; in experiment [4] (setting [8]) it was 10%; in experiment [4] (at 50.0 µM) it was 20.8%. Besides, the growth inhibition in experiment [5] (setting [7]) was -2%; in experiment [5] (setting [8]), 3%; in experiment [5] (at 50.0 µM) it was 16.1%; in experiment [6] (setting [7]) it was -3%; in experiment [6] (setting [8]), 14%; in experiment [6] (at 50.0 µM), 63.8%.
